In the supplement of paper PMC3545927:
This is one part of the list. The true hit rate is not given.

B1: HC932 (peptide)
chain: CAMNTPGLPVAGNASASA
B2: HC2256 (peptide)
chain: CAEVVTSTWGAGNASASA
B3: HC1702 (peptide)
chain: CAMQECSQHLAGNASASA
B4: HC1379 (peptide)
chain: CAEEQKLPINAGNASASA
B5: HC2317 (peptide)
chain: CASVPCHRPSAGNASASA
B6: FS-442 (peptide)
chain: CAIPVRAPRSAGNASASA
B7: FS-487 (peptide)
chain: CAREFRAHRSAGNASASA
B8: FS-963 (peptide)
chain: CASRKRAPRSAGNASASA
B9: FS-524 (peptide)
chain: CAEFERAPRSAGNASASA
B10: FS-63 (peptide)
chain: CANATRAPRSAGNASASA
B11: HC1905 (peptide)
chain: CATTPCSGLWAGNASASA
B12: HC989 (peptide)
chain: CATSTWVLVGAGNASASA
B13: HC1353 (peptide)
chain: CAYSSMPPLEAGNASASA
B14: HC2133 (peptide)
chain: CAERVVCCSMAGNASASA
B15: FS-386 (peptide)
chain: CAVGERFRRDAGNASASA
B16: FS-2788 (peptide)
chain: CARRRRGFRQAGNASASA
B17: FS-24 (peptide)
chain: CAERAPERRDAGNASASA
B18: FS-3247 (peptide)
chain: CARFPRGVSRAGNASASA
B19: FS-2925 (peptide)
chain: CARFPRFVNVAGNASASA
B20: FS-1226 (peptide)
chain: CALGARERRDAGNASASA
B21: FS-3041 (peptide)
chain: CARQPRPAGVAGNASASA
B22: HC935 (peptide)
chain: CAPVCQDHLEAGNASASA
B23: HC285 (peptide)
chain: CARDGKLPATAGNASASA
B24: HC64 (peptide)
chain: CATTPCLGSWAGNASASA
B25: HC1087 (peptide)
chain: CAAGYGAGVAAGNASASA
B26: FS-92 (peptide)
chain: CASMPRERRDAGNASASA
B27: FS-1922 (peptide)
chain: CARRRRERDDAGNASASA
B28: FS-2789 (peptide)
chain: CARRRRGLECAGNASASA
B29: FS-1268 (peptide)
chain: CARRRRERRDAGNASASA
B30: FS-2081 (peptide)
chain: CARRRRSGADAGNASASA
B31: HC745 (peptide)
chain: CALLCPAGHAAGNASASA
B32: HC1019 (peptide)
chain: CAYIEQGMMLAGNASASA
B33: HC1898 (peptide)
chain: CATTPCSTSWAGNASASA
B34: HC2030 (peptide)
chain: CAVVVCSMSYAGNASASA
B35: HC29 (peptide)
chain: CAMEECHQHLAGNASASA
B36: HC1213 (peptide)
chain: CAMTTDNLKCAGNASASA
B37: HC724 (peptide)
chain: CASSDLYLVTAGNASASA
B38: FS-2786 (peptide)
chain: CARRRRFVPVAGNASASA
B39: FS-1784 (peptide)
chain: CARRRRFPFVAGNASASA
B40: FS-375 (peptide)
chain: CARRRRERRTAGNASASA
B41: FS-1317 (peptide)
chain: CADWLRQRRTAGNASASA
B42: FS-2596 (peptide)
chain: CARRRRAVPVAGNASASA
B43: FS-95 (peptide)
chain: CASVDRWRRTAGNASASA
B44: FS-584 (peptide)
chain: CACSHRERRDAGNASASA

Target: furin, P09958
Sequence (P09958 whole entry): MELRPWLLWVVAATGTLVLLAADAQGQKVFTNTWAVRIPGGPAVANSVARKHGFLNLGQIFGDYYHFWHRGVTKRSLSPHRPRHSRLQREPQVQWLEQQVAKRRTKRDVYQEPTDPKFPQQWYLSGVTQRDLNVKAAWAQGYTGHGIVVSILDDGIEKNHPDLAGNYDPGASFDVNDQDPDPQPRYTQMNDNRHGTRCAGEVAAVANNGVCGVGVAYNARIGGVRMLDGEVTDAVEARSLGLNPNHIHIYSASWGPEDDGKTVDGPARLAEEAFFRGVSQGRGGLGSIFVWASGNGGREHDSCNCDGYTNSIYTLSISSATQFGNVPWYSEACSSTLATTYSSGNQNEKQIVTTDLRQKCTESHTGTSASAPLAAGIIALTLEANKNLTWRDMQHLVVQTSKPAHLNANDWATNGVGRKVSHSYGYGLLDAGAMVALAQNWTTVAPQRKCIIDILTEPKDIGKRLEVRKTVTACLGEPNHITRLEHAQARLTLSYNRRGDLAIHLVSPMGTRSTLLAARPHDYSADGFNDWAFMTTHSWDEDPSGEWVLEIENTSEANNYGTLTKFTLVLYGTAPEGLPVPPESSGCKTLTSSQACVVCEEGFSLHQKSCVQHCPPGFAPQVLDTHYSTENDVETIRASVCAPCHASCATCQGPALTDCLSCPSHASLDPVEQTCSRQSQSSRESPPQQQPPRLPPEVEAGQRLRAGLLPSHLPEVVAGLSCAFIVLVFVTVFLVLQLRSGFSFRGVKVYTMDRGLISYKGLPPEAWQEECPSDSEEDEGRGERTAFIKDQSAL
Assay: furin cleavage Z-score vs untreated control; higher = more cleavage, active = 3.5 or more, inactive = 1 or less, 8 variable residues between constant flanks
How it was run: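 The cleavage Z-score was derived for purified furin acting on 8-mer peptides held on magnetic beads and fused to a cDNA oligonucleotide. Digests lasted 7.5, 15 or 30 min at 1:10 enzyme:substrate in 50 mM HEPES pH 7.5 with CaCl2 and NaCl. Sequencing counts of released DNA, log-transformed against furin-free reactions, were lowess-adjusted and scaled by median absolute deviation.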

| Sequence | furin cleavage Z-score (7.5 min) | furin cleavage Z-score (15 min) | furin cleavage Z-score (30 min) |
| --- | --- | --- | --- |
| B1 | 0.685 (inactive) | 0.0364 (inactive) | -1.85 (inactive) |
| B2 | 0.945 (inactive) | 1.37 | -1.03 (inactive) |
| B3 | 0.311 (inactive) | 0.512 (inactive) | -0.705 (inactive) |
| B4 | 0.861 (inactive) | -1.11 (inactive) | -0.462 (inactive) |
| B5 | 0.746 (inactive) | 0.823 (inactive) | 0.912 (inactive) |
| B6 | 5.71 (active) | 3.56 (active) | 4.32 (active) |
| B7 | 1.52 | 0.689 (inactive) | 1.39 |
| B8 | 10.6 (active) | 8.82 (active) | 9.02 (active) |
| B9 | 0.193 (inactive) | 0.266 (inactive) | 0.907 (inactive) |
| B10 | 8.66 (active) | 8.42 (active) | 6.36 (active) |
| B11 | 0.96 (inactive) | 1.01 | -0.0137 (inactive) |
| B12 | -2.25 (inactive) | -0.362 (inactive) | -1.37 (inactive) |
| B13 | 0.446 (inactive) | 1.62 | 1.96 |
| B14 | -0.391 (inactive) | 0.896 (inactive) | 0.654 (inactive) |
| B15 | 11.7 (active) | 13 (active) | 8.87 (active) |
| B16 | 2.04 | 3.6 (active) | 4.63 (active) |
| B17 | -2.22 (inactive) | -0.00906 (inactive) | -1.69 (inactive) |
| B18 | -0.934 (inactive) | -0.454 (inactive) | -0.752 (inactive) |
| B19 | 3.2 | 3.36 | 7.1 (active) |
| B20 | 13.9 (active) | 15.5 (active) | 11.8 (active) |
| B21 | -0.899 (inactive) | -0.574 (inactive) | -0.629 (inactive) |
| B22 | -0.428 (inactive) | -0.153 (inactive) | -0.41 (inactive) |

| Sequence | furin cleavage Z-score (7.5 min) | furin cleavage Z-score (15 min) | furin cleavage Z-score (30 min) |
| --- | --- | --- | --- |
| B23 | 1.05 | 2.03 | 0.856 (inactive) |
| B24 | 0.626 (inactive) | 0.544 (inactive) | 0.646 (inactive) |
| B25 | 1.51 | -1.39 (inactive) | -0.133 (inactive) |
| B26 | 10.3 (active) | 12.9 (active) | 9.32 (active) |
| B27 | 7.16 (active) | 10.1 (active) | 7.38 (active) |
| B28 | 6.18 (active) | 4.95 (active) | 7.29 (active) |
| B29 | 14.1 (active) | 12.4 (active) | 10.4 (active) |
| B30 | 1.69 | 0.662 (inactive) | 0.709 (inactive) |
| B31 | 0.399 (inactive) | 0.942 (inactive) | -0.0279 (inactive) |
| B32 | -1.18 (inactive) | -0.261 (inactive) | -0.872 (inactive) |
| B33 | 0.261 (inactive) | 0.66 (inactive) | -0.516 (inactive) |
| B34 | 0.0385 (inactive) | -1.4 (inactive) | 0.392 (inactive) |
| B35 | 0.383 (inactive) | 1.55 | 2.41 |
| B36 | -0.575 (inactive) | -0.0624 (inactive) | 0.0584 (inactive) |
| B37 | -0.584 (inactive) | -0.169 (inactive) | -0.884 (inactive) |
| B38 | 2.12 | 4.63 (active) | 5.2 (active) |
| B39 | 0.483 (inactive) | 0.473 (inactive) | 1.3 |
| B40 | 10.4 (active) | 11 (active) | 9 (active) |
| B41 | -0.575 (inactive) | 1.58 | 1.74 |
| B42 | 0.0891 (inactive) | 0.235 (inactive) | 1.42 |
| B43 | 3.08 | 4.75 (active) | 4.05 (active) |
| B44 | 6.92 (active) | 7.04 (active) | 8.38 (active) |
